Experimental data taken from the supplement of paper PMC10849652.
Of roughly 7,900 targets only a part is listed; those with a hit were picked by preference. About 0.6% of all pairs of compound and target were hits.

Columns and labels:
Test in all cases: log2 fold change, soluble protein after heating vs DMSO (PISA); higher = thermal stabilisation; K562 cells, 10 uM, 30 min; active = over 0.2 and 3.5 SD of the protein, either way, in both replicates (recomputed)
saracatinib = compound: CN1CCN(CCOc2cc(OC3CCOCC3)c3c(Nc4c(Cl)ccc5c4OCO5)ncnc3c2)CC1 [saracatinib]
Outline: (§1)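 Values are thermal stability changes relative to control samples and are taken from duplicates. They are stated as log2 fold changes. Before quantification by TMTpro 16plex LC-MS/MS with equalised channel sums, K562 cells at 2×10^6 cells/mL were treated with 10 μM compound for 30 min, heated in aliquots for 3 min across 48°C-58°C, pooled, extracted in PBS with 0.5% NP-40 at 4°C, and centrifuged at 21,000xg for 90 min to give the soluble supernatant.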

sotrastaurin = compound: CN1CCN(c2nc(C3=C(c4c[nH]c5ccccc45)C(=O)NC3=O)c3ccccc3n2)CC1 [sotrastaurin]
Outline: as §1

alvocidib = compound: CN1CC[C@H](c2c(O)cc(O)c3c(=O)cc(-c4ccccc4Cl)oc23)[C@H](O)C1 [alvocidib]
Outline: as §1

Tubastatin A = compound: CN1CCc2c(c3ccccc3n2Cc2ccc(C(=O)NO)cc2)C1 [Tubastatin A]
Outline: as §1

[1] = compound: CNC(=O)C1=CC=CC=C1NC2=NC(=NC=C2Cl)NC3=C(C=C(C=C3)N4CCOCC4)OC
Outline: as §1

defactinib = compound: CNC(=O)c1ccc(Nc2ncc(C(F)(F)F)c(NCc3nccnc3N(C)S(C)(=O)=O)n2)cc1 [defactinib]
Outline: as §1

rucaparib = compound: CNCc1ccc(-c2[nH]c3cc(F)cc4c3c2CCNC4=O)cc1 [rucaparib]
Outline: as §1

[2] = compound: CNc1nc(-c2ccc3c(N)n[nH]c3c2)cc(N2C[C@@H](C(=O)NC3CCCCC3)CC[C@H]2C)n1
Outline: as §1

encorafenib = compound: COC(=O)N[C@@H](C)CNc1nccc(-c2cn(C(C)C)nc2-c2cc(Cl)cc(NS(C)(=O)=O)c2F)n1 [encorafenib]
Outline: as §1

[3] = compound: COC(=O)[C@H](CCSC)NC(=O)C1=C(C=C(C=C1)NC[C@H](CS)N)C2=CC=CC=C2
Outline: as §1

[4] = compound: COC1=CC=C(C=C1)CN2C=CC3=C2C=C(C=C3)C(=O)NO
Outline: as §1

filanesib = compound: CON(C)C(=O)N1N=C(c2cc(F)ccc2F)S[C@@]1(CCCN)c1ccccc1 [filanesib]
Outline: as §1

zotarolimus = compound: CO[C@H]1C[C@@H]2CC[C@@H](C)[C@@](O)(O2)C(=O)C(=O)N2CCCC[C@H]2C(=O)O[C@H]([C@H](C)C[C@@H]2CC[C@H](n3cnnn3)[C@H](OC)C2)CC(=O)[C@H](C)/C=C(\C)[C@@H](O)[C@@H](OC)C(=O)[C@H](C)C[C@H](C)/C=C/C=C/C=C/1C [zotarolimus]
Outline: as §1

idasanutlin = compound: COc1cc(C(=O)O)ccc1NC(=O)[C@@H]1N[C@@H](CC(C)(C)C)[C@](C#N)(c2ccc(Cl)cc2F)[C@H]1c1cccc(Cl)c1F [idasanutlin]
Outline: as §1

alisertib = compound: COc1cc(Nc2ncc3c(n2)-c2ccc(Cl)cc2C(c2c(F)cccc2OC)=NC3)ccc1C(=O)O [alisertib]
Outline: as §1

[5] = compound: COc1cc2nc(-c3cc(F)ccc3O)nc(N[C@@H]3CNC[C@H]3C(C)(C)O)c2cc1OC
Outline: as §1

gefitinib = compound: COc1cc2ncnc(Nc3ccc(F)c(Cl)c3)c2cc1OCCCN1CCOCC1 [gefitinib]
Outline: as §1

[6] = compound: COc1cccc2cc(-c3nc([C@H]4CC[C@H](C(=O)O)CC4)n4ncnc(N)c34)[nH]c12
Outline: as §1

lapatinib = compound: CS(=O)(=O)CCNCc1ccc(-c2ccc3ncnc(Nc4ccc(OCc5cccc(F)c5)c(Cl)c4)c3c2)o1 [lapatinib]
Outline: as §1

pictilisib = compound: CS(=O)(=O)N1CCN(Cc2cc3nc(-c4cccc5[nH]ncc45)nc(N4CCOCC4)c3s2)CC1 [pictilisib]
Outline: as §1

Measured: log2 fold change

BZW2 (UniProt Q9Y6E2)
inactive: saracatinib -0.007 | sotrastaurin -0.032 | alvocidib -0.086 | Tubastatin A -0.004 | [1] -0.006 | defactinib -0.057 | rucaparib -0.022 | [2] 0.001 | encorafenib 0.058 | [3] -0.026 | [4] -0.029 | filanesib -0.05 | zotarolimus 0.02 | idasanutlin -0.126 | alisertib -0.056 | [5] 0.011 | gefitinib -0.009 | [6] 0.023 | lapatinib -0.055 | pictilisib -0.034

BPHL (UniProt Q86WA6)
Chain of UniProt Q86WA6 (Q86WA6 whole entry, looked up): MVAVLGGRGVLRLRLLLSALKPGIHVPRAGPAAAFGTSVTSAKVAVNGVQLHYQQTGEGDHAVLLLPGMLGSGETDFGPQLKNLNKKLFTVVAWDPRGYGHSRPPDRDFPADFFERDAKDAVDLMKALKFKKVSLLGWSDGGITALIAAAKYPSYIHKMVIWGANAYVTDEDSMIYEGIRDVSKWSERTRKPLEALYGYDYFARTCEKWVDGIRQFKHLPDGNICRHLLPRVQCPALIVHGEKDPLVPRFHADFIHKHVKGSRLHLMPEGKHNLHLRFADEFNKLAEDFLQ
inactive: saracatinib 0.056 | sotrastaurin 0.019 | alvocidib -0.083 | Tubastatin A -0.259 | [1] 0.025 | defactinib -0.014 | rucaparib 0.069 | [2] 0.006 | encorafenib -0.012 | [3] -0.017 | [4] -0.118 | filanesib -0.018 | zotarolimus 0.017 | idasanutlin -0.007 | alisertib 0.004 | [5] 0.081 | gefitinib 0.049 | [6] -0.056 | lapatinib -0.033 | pictilisib 0.033

BST2 (UniProt Q10589)
Chain of UniProt Q10589 (Q10589 whole entry, looked up): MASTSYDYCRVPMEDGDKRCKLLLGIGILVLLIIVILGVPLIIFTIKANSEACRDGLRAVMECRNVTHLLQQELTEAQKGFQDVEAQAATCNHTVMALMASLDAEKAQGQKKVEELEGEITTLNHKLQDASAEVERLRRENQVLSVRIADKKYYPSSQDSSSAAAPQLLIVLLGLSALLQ
inactive: saracatinib 0.003 | sotrastaurin -0.097 | alvocidib -0.005 | Tubastatin A -0.055 | [1] -0.063 | defactinib 0.03 | rucaparib -0.008 | [2] -0.07 | encorafenib 0 | [3] 0.012 | [4] -0.064 | filanesib -0.05 | zotarolimus 0.041 | idasanutlin -0.044 | alisertib -0.059 | [5] -0.028 | gefitinib -0.022 | [6] 0.007 | lapatinib 0.038 | pictilisib 0.036

AP2A1 (UniProt O95782)
Chain of UniProt O95782 (O95782 whole entry, looked up): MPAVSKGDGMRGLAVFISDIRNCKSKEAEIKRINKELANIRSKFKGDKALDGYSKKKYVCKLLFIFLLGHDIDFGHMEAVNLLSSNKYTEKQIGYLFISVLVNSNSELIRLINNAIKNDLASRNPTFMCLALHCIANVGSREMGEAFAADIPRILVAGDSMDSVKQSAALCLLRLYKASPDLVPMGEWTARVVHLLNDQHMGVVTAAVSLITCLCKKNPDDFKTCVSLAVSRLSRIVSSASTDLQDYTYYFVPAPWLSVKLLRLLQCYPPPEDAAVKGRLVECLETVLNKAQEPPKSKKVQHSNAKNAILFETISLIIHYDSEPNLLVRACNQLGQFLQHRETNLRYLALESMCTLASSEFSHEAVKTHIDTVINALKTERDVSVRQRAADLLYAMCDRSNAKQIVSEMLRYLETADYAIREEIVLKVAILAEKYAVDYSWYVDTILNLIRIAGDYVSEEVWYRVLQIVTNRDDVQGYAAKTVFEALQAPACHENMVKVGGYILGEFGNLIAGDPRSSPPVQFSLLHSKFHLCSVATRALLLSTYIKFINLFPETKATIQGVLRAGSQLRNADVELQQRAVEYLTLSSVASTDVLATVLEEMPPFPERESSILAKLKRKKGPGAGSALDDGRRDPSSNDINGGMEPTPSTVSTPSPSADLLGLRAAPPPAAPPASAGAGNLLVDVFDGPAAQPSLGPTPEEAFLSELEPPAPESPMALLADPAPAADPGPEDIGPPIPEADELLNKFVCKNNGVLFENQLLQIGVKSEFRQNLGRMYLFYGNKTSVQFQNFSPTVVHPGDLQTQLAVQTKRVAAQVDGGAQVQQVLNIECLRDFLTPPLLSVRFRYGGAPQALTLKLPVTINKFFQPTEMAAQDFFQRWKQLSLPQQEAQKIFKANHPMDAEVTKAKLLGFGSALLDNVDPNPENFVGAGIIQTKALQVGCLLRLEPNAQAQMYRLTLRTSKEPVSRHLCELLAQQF
inactive: saracatinib 0.049 | sotrastaurin 0.001 | alvocidib 0.027 | Tubastatin A 0.001 | [1] 0.004 | defactinib 0.012 | rucaparib 0.01 | [2] -0.047 | encorafenib 0.032 | [3] -0.038 | [4] 0.044 | filanesib 0.045 | zotarolimus 0.033 | idasanutlin 0.027 | alisertib -0.041 | [5] 0.008 | gefitinib 0.025 | [6] 0.005 | lapatinib 0.027 | pictilisib -0.042

BID isoform 2 (UniProt P55957)
inactive: saracatinib 0.008 | sotrastaurin 0.04 | alvocidib -0.018 | Tubastatin A 0.076 | [1] -0.053 | defactinib -0.031 | rucaparib 0.033 | [2] -0.017 | encorafenib -0.011 | [3] -0.032 | [4] 0.045 | filanesib 0.016 | zotarolimus 0.08 | idasanutlin 0.016 | alisertib -0.045 | [5] -0.006 | gefitinib 0 | [6] 0.089 | lapatinib 0.005 | pictilisib 0.038

AKAP8 (UniProt O43823)
Chain of UniProt O43823 (O43823 whole entry, looked up): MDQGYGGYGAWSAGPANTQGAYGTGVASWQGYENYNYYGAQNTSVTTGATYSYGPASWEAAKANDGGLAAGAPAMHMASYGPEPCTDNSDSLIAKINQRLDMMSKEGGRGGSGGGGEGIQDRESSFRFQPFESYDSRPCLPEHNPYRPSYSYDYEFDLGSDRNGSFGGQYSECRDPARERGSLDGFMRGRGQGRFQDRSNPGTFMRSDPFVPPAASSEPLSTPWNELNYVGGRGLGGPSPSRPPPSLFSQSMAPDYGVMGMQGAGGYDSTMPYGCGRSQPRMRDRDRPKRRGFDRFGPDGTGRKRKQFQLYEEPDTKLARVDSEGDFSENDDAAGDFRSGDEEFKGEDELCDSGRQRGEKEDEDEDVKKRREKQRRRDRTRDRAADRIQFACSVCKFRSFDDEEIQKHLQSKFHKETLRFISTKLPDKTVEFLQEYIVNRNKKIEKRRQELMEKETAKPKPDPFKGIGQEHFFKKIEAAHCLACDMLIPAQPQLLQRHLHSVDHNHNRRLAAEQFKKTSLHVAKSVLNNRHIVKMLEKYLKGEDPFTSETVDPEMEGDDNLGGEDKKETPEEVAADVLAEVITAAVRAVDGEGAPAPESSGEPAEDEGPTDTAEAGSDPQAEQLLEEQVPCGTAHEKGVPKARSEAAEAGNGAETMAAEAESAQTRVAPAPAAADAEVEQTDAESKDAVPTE
inactive: saracatinib 0.012 | sotrastaurin -0.021 | alvocidib 0.112 | Tubastatin A 0.002 | [1] -0.073 | defactinib 0.01 | rucaparib 0.017 | [2] -0.126 | encorafenib 0.037 | [3] 0.008 | [4] 0.026 | filanesib 0.035 | zotarolimus -0.105 | idasanutlin 0.052 | alisertib -0.046 | [5] -0.002 | gefitinib -0.049 | [6] 0.067 | lapatinib 0.014 | pictilisib 0.101

ANKZF1 (UniProt Q9H8Y5)
Chain of UniProt Q9H8Y5 (Q9H8Y5 whole entry, looked up): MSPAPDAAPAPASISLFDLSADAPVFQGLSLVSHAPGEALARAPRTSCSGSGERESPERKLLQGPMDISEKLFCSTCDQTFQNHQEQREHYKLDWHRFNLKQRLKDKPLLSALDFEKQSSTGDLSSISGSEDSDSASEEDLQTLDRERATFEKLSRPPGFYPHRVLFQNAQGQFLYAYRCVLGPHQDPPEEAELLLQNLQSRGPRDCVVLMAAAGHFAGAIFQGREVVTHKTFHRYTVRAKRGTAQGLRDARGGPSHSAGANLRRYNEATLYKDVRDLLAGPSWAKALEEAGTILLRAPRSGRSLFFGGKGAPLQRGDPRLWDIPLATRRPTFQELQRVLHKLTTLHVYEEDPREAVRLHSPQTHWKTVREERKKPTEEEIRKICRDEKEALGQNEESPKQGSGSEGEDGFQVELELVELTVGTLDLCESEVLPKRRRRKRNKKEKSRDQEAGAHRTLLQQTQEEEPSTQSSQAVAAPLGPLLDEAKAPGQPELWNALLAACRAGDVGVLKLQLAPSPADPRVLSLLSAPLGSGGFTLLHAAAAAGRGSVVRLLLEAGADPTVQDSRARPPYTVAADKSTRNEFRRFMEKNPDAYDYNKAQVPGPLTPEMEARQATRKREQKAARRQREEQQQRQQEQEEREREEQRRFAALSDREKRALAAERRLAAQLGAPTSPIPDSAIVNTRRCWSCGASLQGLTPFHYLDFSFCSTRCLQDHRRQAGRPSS
inactive: saracatinib -0.146 | sotrastaurin -0.093 | alvocidib 0.034 | Tubastatin A 0.088 | [1] 0.04 | defactinib 0.123 | rucaparib 0.167 | [2] 0.156 | encorafenib 0.119 | [3] -0.274 | [4] -0.005 | filanesib 0.249 | zotarolimus 0.048 | idasanutlin 0.235 | alisertib -0.034 | [5] 0.042 | gefitinib -0.001 | [6] -0.022 | lapatinib -0.046 | pictilisib -0.002

BOP1 (UniProt Q14137)
Chain of UniProt Q14137 (Q14137 whole entry, looked up): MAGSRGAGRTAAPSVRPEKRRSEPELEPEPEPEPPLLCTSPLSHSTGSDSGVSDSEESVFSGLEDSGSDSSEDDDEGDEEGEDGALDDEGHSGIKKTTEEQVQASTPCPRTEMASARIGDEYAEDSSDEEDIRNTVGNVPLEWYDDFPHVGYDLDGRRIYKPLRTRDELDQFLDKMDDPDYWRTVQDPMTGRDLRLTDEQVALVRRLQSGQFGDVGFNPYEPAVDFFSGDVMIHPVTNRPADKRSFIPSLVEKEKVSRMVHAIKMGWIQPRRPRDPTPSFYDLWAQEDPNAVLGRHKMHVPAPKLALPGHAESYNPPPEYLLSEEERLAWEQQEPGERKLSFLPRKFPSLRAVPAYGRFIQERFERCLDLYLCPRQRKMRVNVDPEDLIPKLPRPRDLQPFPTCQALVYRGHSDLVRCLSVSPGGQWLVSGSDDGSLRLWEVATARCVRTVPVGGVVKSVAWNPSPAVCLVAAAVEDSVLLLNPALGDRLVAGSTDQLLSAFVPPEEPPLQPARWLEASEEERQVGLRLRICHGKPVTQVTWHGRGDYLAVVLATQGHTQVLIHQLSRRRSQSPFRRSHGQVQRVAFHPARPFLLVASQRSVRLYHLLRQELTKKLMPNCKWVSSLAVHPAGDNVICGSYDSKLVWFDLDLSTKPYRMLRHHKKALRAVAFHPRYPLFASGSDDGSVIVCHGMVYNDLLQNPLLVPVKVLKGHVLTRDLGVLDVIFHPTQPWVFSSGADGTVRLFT
inactive: saracatinib 0.011 | sotrastaurin -0.043 | alvocidib -0.082 | Tubastatin A -0.013 | [1] 0.015 | defactinib -0.157 | rucaparib 0.066 | [2] -0.016 | encorafenib 0.155 | [3] 0.046 | [4] -0.059 | filanesib 0.161 | zotarolimus 0.054 | idasanutlin 0.077 | alisertib -0.131 | [5] -0.085 | gefitinib 0.017 | [6] -0.012 | lapatinib -0.034 | pictilisib 0

BECN1 (UniProt Q14457)
Chain of UniProt Q14457 (Q14457 whole entry, looked up): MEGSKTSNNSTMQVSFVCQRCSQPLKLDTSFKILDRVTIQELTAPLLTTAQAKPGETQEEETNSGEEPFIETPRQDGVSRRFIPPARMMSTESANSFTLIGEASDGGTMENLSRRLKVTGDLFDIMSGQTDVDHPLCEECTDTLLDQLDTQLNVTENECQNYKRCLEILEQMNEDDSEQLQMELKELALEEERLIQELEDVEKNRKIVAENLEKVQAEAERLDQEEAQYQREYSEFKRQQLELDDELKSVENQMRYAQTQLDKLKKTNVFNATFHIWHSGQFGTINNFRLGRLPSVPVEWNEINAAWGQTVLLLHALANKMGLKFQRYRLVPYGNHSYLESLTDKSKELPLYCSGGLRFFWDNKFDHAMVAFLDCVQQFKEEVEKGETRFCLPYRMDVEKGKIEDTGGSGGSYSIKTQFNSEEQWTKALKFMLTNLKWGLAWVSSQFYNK
inactive: saracatinib 0.013 | sotrastaurin -0.038 | alvocidib -0.262 | Tubastatin A -0.065 | [1] -0.029 | defactinib -0.054 | rucaparib -0.014 | [2] -0.013 | encorafenib 0.001 | [3] 0.018 | [4] 0.094 | filanesib -0.005 | zotarolimus -0.142 | idasanutlin -0.159 | alisertib -0.081 | [5] 0.117 | gefitinib 0 | [6] -0.045 | lapatinib 0.008 | pictilisib 0.086

AGPAT1 (UniProt Q99943)
Chain of UniProt Q99943 (Q99943 whole entry, looked up): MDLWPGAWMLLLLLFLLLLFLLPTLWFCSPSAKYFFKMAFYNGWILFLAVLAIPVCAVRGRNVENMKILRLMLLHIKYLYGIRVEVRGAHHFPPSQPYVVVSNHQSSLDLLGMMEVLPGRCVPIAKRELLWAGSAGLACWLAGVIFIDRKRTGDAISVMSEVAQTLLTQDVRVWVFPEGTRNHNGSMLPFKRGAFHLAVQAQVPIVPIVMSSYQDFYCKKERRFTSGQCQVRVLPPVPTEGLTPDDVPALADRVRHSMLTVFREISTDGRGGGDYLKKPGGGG
inactive: saracatinib -0.009 | sotrastaurin 0.045 | alvocidib 0.002 | Tubastatin A -0.004 | [1] 0.074 | defactinib -0.079 | rucaparib -0.109 | [2] -0.011 | encorafenib 0.039 | [3] 0.003 | [4] -0.004 | filanesib 0.001 | zotarolimus -0.048 | idasanutlin -0.059 | alisertib -0.081 | [5] 0.176 | gefitinib 0.028 | [6] 0.021 | lapatinib 0.074 | pictilisib 0.017

BRK1 isoform 2 (UniProt Q8WUW1)
Chain of UniProt Q8WUW1 (Q8WUW1 whole entry, looked up): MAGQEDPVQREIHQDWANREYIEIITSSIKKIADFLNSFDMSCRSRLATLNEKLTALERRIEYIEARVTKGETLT
inactive: saracatinib 0.036 | sotrastaurin 0.007 | alvocidib -0.027 | Tubastatin A 0.037 | [1] -0.011 | defactinib -0.074 | rucaparib -0.05 | [2] -0.03 | encorafenib -0.063 | [3] -0.018 | [4] 0.113 | filanesib 0.127 | zotarolimus -0.049 | idasanutlin 0.031 | alisertib -0.076 | [5] -0.07 | gefitinib 0.05 | [6] -0.041 | lapatinib -0.032 | pictilisib 0.018

ACSL1 (UniProt P33121)
inactive: saracatinib 0 | sotrastaurin 0.029 | alvocidib -0.083 | Tubastatin A -0.075 | [1] -0.003 | defactinib -0.025 | rucaparib -0.021 | [2] -0.025 | encorafenib 0.031 | [3] 0.042 | [4] -0.014 | filanesib -0.08 | zotarolimus 0.038 | idasanutlin -0.017 | alisertib 0.015 | [5] -0.261 | gefitinib 0.024 | [6] 0.024 | lapatinib 0.017 | pictilisib 0.041

BRD8 (UniProt Q9H0E9)
inactive: saracatinib 0.004 | sotrastaurin -0.001 | alvocidib 0.004 | Tubastatin A -0.097 | [1] -0.017 | defactinib -0.047 | rucaparib -0.012 | [2] -0.08 | encorafenib -0.027 | [3] -0.009 | [4] -0.013 | filanesib 0.064 | zotarolimus -0.029 | idasanutlin 0.08 | alisertib -0.061 | [5] -0.032 | gefitinib 0.005 | [6] 0.017 | lapatinib -0.009 | pictilisib 0.103

ACP1 (UniProt P24666)
Chain of UniProt P24666 (P24666 whole entry, looked up): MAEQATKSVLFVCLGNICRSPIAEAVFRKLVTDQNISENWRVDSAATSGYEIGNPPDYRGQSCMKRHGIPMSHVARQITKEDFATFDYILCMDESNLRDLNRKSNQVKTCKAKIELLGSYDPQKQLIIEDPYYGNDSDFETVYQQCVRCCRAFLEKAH
inactive: saracatinib -0.031 | sotrastaurin -0.054 | alvocidib -0.111 | Tubastatin A 0.141 | [1] -0.1 | defactinib -0.044 | rucaparib 0.12 | [2] 0.123 | encorafenib 0.035 | [3] -0.111 | [4] 0.008 | filanesib -0.047 | zotarolimus -0.039 | idasanutlin -0.078 | alisertib 0.029 | [5] 0.056 | gefitinib 0.003 | [6] -0.086 | lapatinib -0.073 | pictilisib -0.062

ARGLU1 (UniProt Q9NWB6)
Chain of UniProt Q9NWB6 (Q9NWB6 whole entry, looked up): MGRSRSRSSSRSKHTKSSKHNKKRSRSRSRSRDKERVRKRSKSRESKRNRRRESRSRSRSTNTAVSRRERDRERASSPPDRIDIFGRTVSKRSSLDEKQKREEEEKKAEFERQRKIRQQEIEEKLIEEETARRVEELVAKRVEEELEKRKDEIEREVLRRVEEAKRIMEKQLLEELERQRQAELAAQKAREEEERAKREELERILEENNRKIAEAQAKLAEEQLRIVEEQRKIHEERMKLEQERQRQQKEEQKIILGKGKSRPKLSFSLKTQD
inactive: saracatinib 0.016 | sotrastaurin 0.091 | alvocidib 0.014 | Tubastatin A 0.003 | [1] -0.365 | defactinib -0.04 | rucaparib -0.026 | [2] -0.028 | encorafenib -0.006 | [3] 0.077 | [4] 0.066 | filanesib 0.207 | zotarolimus 0.025 | idasanutlin 0.171 | alisertib -0.13 | [5] 0.05 | gefitinib 0.212 | [6] 0.031 | lapatinib 0.062 | pictilisib -0.027

ATP6V1C1 (UniProt P21283)
inactive: saracatinib -0.193 | sotrastaurin -0.07 | alvocidib 0.026 | Tubastatin A 0.059 | [1] -0.034 | defactinib -0.011 | rucaparib 0.137 | [2] 0.004 | encorafenib 0.083 | [3] -0.013 | [4] -0.012 | filanesib 0.029 | zotarolimus 0.08 | idasanutlin 0.016 | alisertib -0.069 | [5] -0.091 | gefitinib -0.286 | [6] -0.206 | lapatinib -0.046 | pictilisib -0.022
